# Reference: PubChem BioAssay AID463173 (ICCB-Longwood Screening Facility, Harvard Medical School, 2010)
# Screen size: about 52,000 compounds; about 4,300 (8.3%) were called active. The sample as a whole holds a higher share of actives than the screen did. Unmarked numbers belong to inactive results. Cut-off read from the data, not from the text of the source: active = survival mostly below about 52% (no sharp cut-off); inactive = mostly above about 56%.
# Test system: DeltatarO mutant
# Experiment: S. aureus survival, RN4220 and DeltatarO strains – OD600, teichoic acid synthesis inhibitors, primary screen (AID 463173)
# Conditions: S. aureus RN4220 wild type/DeltatarO growth, OD600, 18 h, stronger effect = lower value, screened at 18.75 µg/mL (by protocol)
row,Compound,survival
1,CCOc1ccc(-n2nc3ccc(NC(=O)c4cccc(F)c4)cc3n2)cc1,84%
2,CN(C)c1ccc(C(CNS(=O)(=O)c2ccc(F)cc2)N2CCOCC2)cc1 (stereo unspecified),92%
3,COc1cccc(Nc2nc3ccc(C)cc3nc2-n2nc(C)cc2C)c1,88%
4,COc1ccc(Cn2c(CCC(=O)NCc3cccc(Cl)c3)nc3cccnc32)cc1,129%
5,CCc1ccccc1N1CC(c2nc3ccccc3n2Cc2cccc(C)c2)CC1=O (stereo unspecified),66%
6,COc1ccc(S(=O)(=O)N2CCN(S(=O)(=O)c3ccccc3)CC2)cc1,87%
7,Nc1nc2nc(-c3ccccc3)cc(=O)n2[nH]1,84%
8,COc1ccc(-c2nn3c(=O)cc(CN4CCN(C(=O)Nc5ccc(C)c(Cl)c5)CC4)nc3s2)cc1,78%
9,O=S(=O)(Nc1ccc(-c2ccc(N3CCCC3)nn2)cc1)c1ccc(OC(F)(F)F)cc1,-4% (active)
10,CCOc1ccccc1CC1C(=O)Nc2ccc(Br)cc21 (stereo unspecified),59%
11,CCCOc1ccccc1Cn1c(=O)sc2ccccc21,-2% (active)
12,Fc1ccc(Nc2nc(SCc3cccc(Cl)c3)nc3ccccc23)cc1,70%
13,CCOC(=O)c1c(NC(=O)C(C)Sc2cn(CCNC(=O)c3ccc(OCC)cc3)c3ccccc23)sc2c1CCC2 (stereo unspecified),92%
14,COc1cccc(C(=O)Nc2ccc3oc(-c4ccc5ccccc5c4)nc3c2)c1,55%
15,O=c1[nH]c(SCc2ccc(F)cc2)nc2c1CCCC2,63% (active)
16,O=C(CCS(=O)(=O)c1nc(-c2ccc3c(c2)OCO3)cc(C(F)(F)F)n1)Nc1ccc(Br)cc1,94%
17,Cc1ccn2c(Nc3ccc4c(c3)OCCO4)c(-c3ccc(Cl)s3)nc2c1,102%
18,COc1cc(Nc2nc(-c3ccc(OC)c(OC)c3)nc3ccccc23)cc(OC)c1,-2% (active)
19,CCCCCNC(=O)c1ccc2c(c1)nc(C)n2-c1cccc(C)c1,0% (active)
20,Cc1ccc(S(=O)(=O)N(CC(O)Cn2c3ccccc3c3ccccc32)c2cccc(C(=O)N(C)C)c2)cc1 (stereo unspecified),54%
21,CCN(C(=O)CN(C)S(=O)(=O)c1ccc2c(c1)c(=O)n(C)c(=O)n2C)c1ccc(OC)cc1,90%
22,Cc1cccc(S(=O)(=O)c2cn(Cc3ccccc3)c3cc(N4CCCCC4)c(F)cc3c2=O)c1,82%
23,O=C1c2[nH]nc(-c3ccccc3O)c2C(c2cccc(O)c2)N1Cc1ccncc1 (stereo unspecified),103%

row,Compound,survival
1,CCC(=O)C1=C(c2ccccc2)N(C(=O)CC)n2c(nnc2-c2ccccc2)S1,-5% (active)
2,CCn1c2ccccc2c2cc(CN3CCN(Cc4ccccc4C)CC3)ccc21,-3% (active)
3,Cc1ccc(-n2nnnc2SCC(=O)NCCc2ccccc2)cc1C,42% (active)
4,Cc1cc(NC(=O)c2ccc(F)cc2)ccc1-c1cc2ccccc2oc1=O,75%
5,CC(C)c1ccc(C2=CC(c3cccc(Cl)c3)n3c(nc4ccccc43)N2)cc1 (stereo unspecified),76%
6,CC(=O)Nc1ccccc1-c1nc2ccccc2n(C(C)C(=O)Nc2ccccc2C(F)(F)F)c1=O (stereo unspecified),98%
7,COc1cc(C2Nc3ccccc3-c3cc(C)nn32)ccc1O (stereo unspecified),121%
8,CCSc1nc2sc3c(c2c(=O)n1-c1ccc(C)cc1)CCCC3,0% (active)
9,Cc1ccccc1CCNC(=O)c1ccc2c(c1)nc1n2CCC(C)C1 (stereo unspecified),83%
10,CC1CCC(NC(=O)c2ccc(CS(=O)(=O)c3cccc(C(F)(F)F)c3)o2)CC1 (stereo unspecified),75%
11,FC(F)(F)c1cccc(Nc2nc3nonc3nc2Nc2ccc(Cl)cc2)c1,-16% (active)
12,COCCNC(=O)Cn1nc(-c2ccc(C)cc2)c2ccccc2c1=O,39% (active)
13,Cc1ccccc1Cn1c(=O)n(CCCCC(=O)NCCc2ccccc2)c(=O)c2ccccc21,83%
14,Cc1cc(C)c(Cn2c(C(O)c3ccccc3)nc3ccccc32)c(C)c1 (stereo unspecified),31% (active)
15,O=C(NC1CCCCC1)N1CCN(Cc2ccccc2)CC1,69%
16,Cc1ccc(CCNC(=O)c2nn(C)c3c2CSc2ccccc2-3)cc1,82%
17,COc1cccc(C(=O)Nc2ccc3nc(SCC(=O)N4CCOCC4)sc3c2)c1,65%
18,Cc1nc2nc(NC(=O)c3ccc(C(C)(C)C)cc3)[nH]n2c(=O)c1Cl,98%
19,CCOc1ccc(NC(=O)c2ccc(-c3ccccc3)s2)cc1,86%
20,COc1ccc2oc(=O)cc(CN3CCN(c4ccc(F)cc4)CC3)c2c1,61%
21,O=C(NC1CC(=O)N(c2ccc(Cl)cc2)C1)c1ccc2c(c1)OCO2 (stereo unspecified),78%
22,COc1cccc(-n2c(-c3ccco3)nc3c(cnn3-c3ccc(Cl)cc3)c2=O)c1,113%
23,COc1ccccc1CNC(=O)CN1C(=O)CCc2cc(S(=O)(=O)N3CCOCC3)ccc21,135%

row,Compound,survival
1,CCOC(=O)c1c(NC(=O)CCCOc2ccc(Cl)cc2)sc2c1CCC2,17% (active)
2,COCCOC(=O)C1=C(C)N=C2SCCC(=O)N2C1c1ccc(OCc2ccccc2)c(OC)c1 (stereo unspecified),58%
3,O=c1c2cnn(-c3ccc(F)cc3)c2ncn1Cc1ccccc1Cl,100%
4,FC(F)(F)Oc1ccc2c(c1)NC(c1ccncc1)=NC(c1cccs1)=N2,91%
5,CCCc1cc(N2CCN(c3ccccc3F)CC2)n2cnnc2n1,75%
6,COc1cc(C(=O)Nc2ccc(NC(=O)c3ccc(Br)cc3)cc2)cc(OC)c1OC,75%
7,CCOC(=O)c1cnc2c(C(F)(F)F)cccc2c1Cl,82%
8,COc1cc(OC)cc(C(=O)Nc2ccc3oc(-c4ccccc4C)nc3c2)c1,34% (active)
9,COC(=O)c1cc2c(ccn2-c2ccc(F)cc2)n1CC(=O)N1CCCCC1,97%
10,CCN(CCCNC(=O)CN1N=C(c2ccc(OC)cc2)CCC1=O)c1cccc(C)c1,123%
11,CCC(=O)N1c2ccc(S(=O)(=O)CCC(=O)N3CCN(c4cc(C)ccc4C)CC3)cc2CC1C (stereo unspecified),85%
12,CCCCN(Cc1ccccc1)S(=O)(=O)c1cc(Br)cc2c1N(C(=O)C1CC1)CC2,57%
13,CN(C)c1ccc(C(CNS(=O)(=O)c2ccc(Cl)cc2)N2CCOCC2)cc1 (stereo unspecified),37% (active)
14,COc1ccc(NC(=O)C2CCCN(S(=O)(=O)c3cccs3)C2)cc1 (stereo unspecified),96%
15,COc1ccc(-c2noc(CSc3nnc(-c4ccncc4)n3-c3ccc(C)cc3)n2)cc1,55%
16,CCc1ccc(S(=O)(=O)c2nnn3c2nc(NCc2ccccc2)c2cc(Cl)ccc23)cc1,86%
17,Cc1ccc(C)c(OCCn2cc(C(=O)c3ccco3)c3ccccc32)c1,104%
18,CCC(=O)N(Cc1nc2ccccc2c(=O)[nH]1)Cc1ccccc1OC,90%
19,Cc1nn(CC(=O)Nc2ccc(OC(F)(F)F)cc2)c(=O)c2c(C)n(-c3ccc(Cl)cc3)nc12,25% (active)
20,Cc1cccc(-n2cnc3cc(C(=O)NCc4ccccc4Cl)ccc32)c1,72%
21,Cc1cc(C)cc(NC(=O)Cn2c(-c3cncs3)nc3ccccc32)c1,37% (active)
22,CCCCn1cc2c(c1-c1ccccc1Br)c(=O)n(C)c(=O)n2C,76%
23,O=C(Nc1nnc(S(=O)(=O)N2CCCc3ccccc32)s1)c1ccc(Cl)cc1,15% (active)

row,Compound,survival
1,CCC(=O)NC1CCNCC1,76%
2,CCOC(=O)C1CCN(C(=O)c2ccc3c(c2)sc2nc(-c4ccccc4)cn23)CC1,54% (active)
3,CCCNC(=O)CCSc1nc(-c2ccc3c(c2)OCO3)cc(C(F)(F)F)n1,68%
4,COc1ccc(CCCN=C(N)N)cc1Cl,105%
5,O=c1[nH]c2ccc(N=Cc3ccc(F)cc3)cc2[nH]1,73%
6,O=C(CSc1nnc2scc(-c3ccc(Cl)cc3)n12)Nc1ccc(F)cc1,57%
7,CCc1c(C)c2ccc(O)c(CN3CCN(c4cc(Cl)ccc4C)CC3)c2oc1=O,54%
8,Cc1ccc(CNC(=O)Cn2c(=O)ccc3cc(S(=O)(=O)N4CCCC4)ccc32)cc1,92%
9,Cc1ccc(Cl)cc1NC(=O)CCC(=O)NCc1ccco1,74%
10,CC(C)Cn1c(-c2ccc(S(=O)(=O)N3CCCC3)cc2)csc1=Nc1ccccc1,58%
11,COc1ccc2c(c1)-c1nc(NC(=O)c3cc(Cl)ccc3OC)sc1CC2,69%
12,Cc1cc(C)cc(OCC(=O)Nc2nc3c(s2)CC(C(C)(C)C)CC3)c1 (stereo unspecified),107%
13,O=C(c1ccc2c(c1)C(=O)N(CCCO)C2=O)c1ccc2c(c1)C(=O)N(CCCO)C2=O,70%
14,Cc1ccc(NC(=O)CSc2nc3ccc(NC(=O)COc4ccc(C)cc4)cc3s2)cc1,83%
15,Cc1cc(C)c2oc(-c3cccc(NC(=O)c4ccco4)c3)nc2c1,87%
16,COc1ccc(OC)c(N=c2oc3cc(O)ccc3cc2C(=O)Nc2ccccn2)c1,70%
17,Cc1ccc(NS(=O)(=O)c2cc(Br)cc3c2N(C(=O)C2CC2)CC3)cc1C,95%
18,COc1cc(/C=C(\C#N)c2nc3ccccc3[nH]2)ccc1OCc1ccc(F)cc1,70%
19,CCOC(=O)c1ccc(-n2c(C)nc3c(cnn3-c3ccc(Cl)cc3)c2=O)cc1,67%
20,CCCCC(=O)OC1=C(C(=O)c2ccccc2)N(CC)S(=O)(=O)c2ccccc21,52%
21,CCCC(C(=O)NC1CCCC1)N(Cc1ccccc1)C(=O)Cn1nnc(-c2ccc(C)o2)n1 (stereo unspecified),66%
22,CCN(CC)S(=O)(=O)c1cc(-c2ccc(=O)n(C(C)C(=O)Nc3cccc(C#N)c3)n2)ccc1C (stereo unspecified),56%
